Assay outcomes as filed in PubChem BioAssay.
D1 agonist = Allosteric Agonists of the Human D1 Dopamine Receptor: qHTS. activation, % at 2 µM. 1% of 360,000 active. HEK293 T-REx D1 cells, calcium flux, agonist mode. AID 504660, 2011
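Tetracycline-induced HEK293 TREx D1 cells, force-coupled to calcium signalling, were dye-loaded with a no-wash calcium kit. Compound was pin-added after a 10 s baseline. Fluorescence was read kinetically at 1 cycle/s for 180 s, with calcium rises flagged as agonism.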
USP1 inh = Inhibitors of USP1/UAF1: Primary Screen; recombinant USP1/UAF1, Ub-Rhodamine cleavage fluorescence; Potency, µM (series often up to 57.1 µM), most hits filed as inhibitors; 0.23% of 390,000 active; AID 743255, 2014; active means well fitted inhibition curve with a large enough effect; inconclusive means small, poorly fitted or top-dose-only effect; inactive means no such curve, though single readings can be large or run the other way; further: nearly all actives have a fitted effect of over 60% in size
Target sequence (O94782 whole entry, looked up): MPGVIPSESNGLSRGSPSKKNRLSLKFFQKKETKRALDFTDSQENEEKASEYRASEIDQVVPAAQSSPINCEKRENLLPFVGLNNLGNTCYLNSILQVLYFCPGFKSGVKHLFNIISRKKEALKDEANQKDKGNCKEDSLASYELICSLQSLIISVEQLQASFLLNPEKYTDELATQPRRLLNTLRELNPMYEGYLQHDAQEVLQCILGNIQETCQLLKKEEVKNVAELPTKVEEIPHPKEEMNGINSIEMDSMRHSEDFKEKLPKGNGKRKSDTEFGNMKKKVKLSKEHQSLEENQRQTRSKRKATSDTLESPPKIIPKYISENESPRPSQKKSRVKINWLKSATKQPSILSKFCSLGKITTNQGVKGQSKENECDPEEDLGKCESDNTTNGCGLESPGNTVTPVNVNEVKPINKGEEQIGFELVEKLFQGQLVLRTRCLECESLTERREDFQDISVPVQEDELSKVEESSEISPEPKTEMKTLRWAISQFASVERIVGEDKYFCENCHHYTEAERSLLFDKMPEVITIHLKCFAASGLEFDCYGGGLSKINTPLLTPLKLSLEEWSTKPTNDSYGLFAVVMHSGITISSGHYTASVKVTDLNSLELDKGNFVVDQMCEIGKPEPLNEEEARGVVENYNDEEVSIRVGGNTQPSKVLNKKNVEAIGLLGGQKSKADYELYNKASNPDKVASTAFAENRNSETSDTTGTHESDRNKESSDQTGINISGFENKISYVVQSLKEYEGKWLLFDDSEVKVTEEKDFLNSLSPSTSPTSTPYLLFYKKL
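USP1/UAF1 complex (1 nM) preincubated 15 min at room temperature with compound, then Ub-Rho substrate (150 nM final) added. Kinetic fluorescence at 480/540 nm over 6 reads at 60 s intervals; 50 mM HEPES pH 7.8, 0.5 mM EDTA, 0.1 mg/ml BSA, 1 mM TCEP, 0.01% Tween-20.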
TRHR enhancer = qHTS for Small Molecule Agonists and Allosteric Enhancers of Human TRH Receptor: Primary Screen for Enhancers | TRHR cells, fluo-8 calcium fluorescence, EC20 TRH enhancement | enhancement, % at 2 µM | 0.66% of 360,000 active | AID 493056, 2011; in the data active means enhancement above about 30%
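Enhancer read-out: after compound pinning and an initial kinetic agonist-mode read, an EC20 of TRH (10 nM final) was injected and fluo-8 calcium signal (Ex 480/Em 530) followed at 1 s/cycle for 100 cycles in TRHR-expressing cells.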
TRHR ag = qHTS for Small Molecule Agonists and Allosteric Enhancers of Human TRH Receptor: Primary Screen for Agonists; Thyrotropin-releasing hormone receptor (Homo sapiens), P34981; TRHR cells, calcium flux fluo-8, FDSS agonist mode; activation, % at 2 µM; 0.18% of 360,000 active; AID 493084, 2011
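In this calcium-flux screen, cells bearing human TRHR are dye-loaded with fluo-8, baselined for 10 cycles, then exposed to library compounds; positive kinetic calcium responses during the agonist phase mark hits, with TRH as control.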
D1 potentiator = Potentiators of Human D1 Dopamine Receptor: qHTS. D(1A) dopamine receptor (Homo sapiens), P21728. HEK293 TREx D1 cells, calcium flux, dopamine EC20 potentiation. potentiation, % at 10 µM. 0.036% of 360,000 active. AID 504651, 2011; in the data active means potentiation above about 30%
D1 antagonist = Antagonist of Human D 1 Dopamine Receptor: qHTS; activity change, negative = inhibition, % at 10 µM; D(1A) dopamine receptor (Homo sapiens), P21728; AID 504652, 2011; HEK293 TREx D1 cells, calcium flux, dopamine EC80; active compounds read low; 3.2% of 360,000 active; in the data active means activity change below about -30%
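After overnight tetracycline induction at 30 C, force-coupled D1 HEK293 cells took up a no-wash calcium dye at room temperature. Compounds were added and monitored 180 s, and the response to EC80 dopamine was then recorded.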
Large screens that a line does not name were inactive. Only some compounds are listed: those with a hit (about 4.4% of all), similar ones and a draw of the others. Unless noted, no stated cut-off is given here; in the data, active means activation above about 30%; inactive means the rest.

C(=C\c1ccco1)/C1=NN(c2ccccc2)C(c2ccco2)C1 (configuration not stated)	D1 agonist 45
CCNc1nc(C#N)nc2c1ncn2-c1cccc(Cl)c1	none (no result: USP1 inh)
O=C(CSc1nc2ccccc2o1)N1c2ccccc2Sc2ccccc21	none
COC(=O)C(/C=N/OCc1ccc([N+](=O)[O-])cc1)NC(=O)c1cccc(Cl)c1 (configuration not stated)	D1 agonist 41
O=C(/C=C/c1cn(CC(O)CN2CCOCC2)c2ccccc12)c1cccs1 (configuration not stated)	TRHR ag 31.5, D1 antagonist -80.9 (no result: USP1 inh)
CCOc1cccc(CNc2ccc(O)cc2)c1OCc1ccccc1Cl	USP1 inh inconclusive
Cn1c(CN2CCOCC2)nc2cc(NC(=O)c3ccccc3[N+](=O)[O-])ccc21	none
O=C1C(SCCO)=C(SCCO)C(=O)c2ccccc21	USP1 inh 6.3µM, D1 antagonist -32
CN(C)C1(CNC(=O)COc2ccc([N+](=O)[O-])cc2)CCCCC1	none
CC(=O)[C@@H]1[C@@H]2C(=O)N(c3ccc(F)c(Cl)c3)C(=O)[C@@H]2C2c3ccccc3C=CN21 (some centres not stated)	none (no result: USP1 inh)
COc1cccc(N2CCN(C(=O)c3ccc4c(=O)n(CCc5ccccc5)c(=O)[nH]c4c3)CC2)c1	none
O=[N+]([O-])c1ccc(Nc2ccc(Cl)cc2)nc1	none
COc1ccc(Cl)cc1NC(=O)CSc1ccc2nnc(CCNS(=O)(=O)c3ccccc3)n2n1	none
Cc1nn(C(=O)COc2ccccc2)c(C)c1Sc1ccccc1	D1 agonist 110, D1 antagonist -65
COc1cccc(/C=N/NC(=O)CSc2cccc3cccnc23)c1	none
CCCC(=O)Nc1cc(-c2nnc3c4ccccc4c(C)nn23)ccc1C	none
CCCCNc1nc(Oc2ccc(=O)n(-c3ccccc3)n2)nc(N(CC)CC)n1	none
CC(C)(C)n1nc2c(c1NC(=O)c1ccccc1)CS(=O)(=O)C2	D1 antagonist -41
Cc1ccccc1S(=O)(=O)Oc1ccccc1C(=O)Oc1ccccc1	D1 antagonist -31
CC(C)Nc1nc(Oc2ccc(Cl)cc2Cl)cc(C(F)(F)F)n1	none
Cc1cc(C)c(NC(=O)C2=COCCO2)c(C)c1	D1 antagonist -32.6
O=C(Cn1nc(C(=O)O)c2ccccc2c1=O)Nc1cc(Cl)ccc1-n1cncn1	TRHR enhancer 37
C=Cc1ccc(Cn2nc(-c3ccc(C)c(S(=O)(=O)N(CC)CC)c3)ccc2=O)cc1	none
Cc1ccc(-n2ncc(C(=O)NCCN3CCC(Cc4ccccc4)CC3)c2C2CCN(C(=O)OC(C)(C)C)CC2)cc1	D1 agonist 56
CO/N=C(\Cn1ncc(N2CCCC2)c(Cl)c1=O)c1ccc(Cl)cc1	D1 antagonist -46
COc1ccc(C(=O)C(OC(=O)c2ccccc2Cl)c2ccccc2)cc1 (configuration not stated)	D1 antagonist -32.8
CCCCOc1ccc(C(=O)NCC2(c3ccccc3)CCOCC2)cc1	D1 antagonist -40.2
Cc1cc(N2CCN(S(=O)(=O)c3ccccc3)CC2)c2ccccc2n1	D1 antagonist -35
CN1CCN(C2=Nc3c(Cl)cc(Cl)c4cccc2c34)CC1	none
COc1ccc(/C=C2\CCC(C3CCCC3)C2=O)cc1Cn1cccn1 (configuration not stated)	none
Cc1ccc(-c2nnc(Nc3ccc(CC(N)=O)cc3)c3ccccc23)cc1S(=O)(=O)NCCO	none
CC1=CC(=O)C=C(C)C1=NOc1ccccc1[N+](=O)[O-]	D1 antagonist -66.1
FC(F)(F)c1cccc(Nc2nc3nonc3nc2Nc2ccc(Cl)cc2)c1	D1 agonist 51.4, D1 antagonist -47.8
COC(=O)c1ccc(N2CCN(CCNC(=O)Nc3ccc(OC)cc3)CC2)cc1	none
COc1ccc(N2CCN(C(=O)c3ccc(Cl)c(S(=O)(=O)N4CCCC4)c3)CC2)cc1	D1 antagonist -34
Cc1nc(C)c(-c2ccc(SCC(=O)Nc3cccc(C)c3C)nn2)s1	none
Cc1ccc(-c2cn(CCN)c(-c3ccc(Cl)nc3)n2)cc1	none
Cn1nnnc1SCCCNCc1ccccc1OCc1ccccc1Cl	D1 agonist 119, D1 antagonist -46
CCOC(=O)c1cccc(NC(=O)CC2C(=O)N(c3ccccc3)C(=O)N2Cc2ccco2)c1 (configuration not stated)	none
CCOC(=O)C1CCCN(c2c(N3CCN(C4CCCCC4)CC3)c(=O)c2=O)C1 (configuration not stated)	none (no result: D1 potentiator)
CCOC(=O)C(NC(=O)Nc1ccc(F)cc1F)(Oc1ccccc1)C(F)(F)F (configuration not stated)	TRHR enhancer 31
Cc1cc(NC(=S)Nc2ccc(C)c(Cl)c2)n[nH]1	D1 antagonist -39
COc1cc(/C=C(\C#N)c2nn(CCO)c(N)c2C#N)cc(OC)c1OC	TRHR enhancer 33.1
Cc1ccc(C)c(S(=O)(=O)c2cn(Cc3ccccc3)c3cc(N4CCCC4)c(F)cc3c2=O)c1	D1 antagonist -35
O=C(COc1ccccc1)Nc1c(C(=O)N2CCN(c3ccc(F)cc3)CC2)oc2ccccc12	D1 antagonist -30.7
O=C(CN1C(=O)COc2ccc(S(=O)(=O)N3CCCCCC3)cc21)N1CCN(c2ccccc2F)CC1	none
Cc1ccc(C)c(Nc2nnc(-c3ccc(C)c(S(=O)(=O)N4CCN(C)CC4)c3)c3ccccc23)c1	D1 antagonist -30.6
O=C1CN(C(=O)COc2ccccc2)C(c2ccc(F)cc2)c2cc(Br)ccc2N1 (configuration not stated)	none
Clc1cccc(C2Nc3cccc4cccc(c34)N2)c1Cl	D1 antagonist -35.8
COc1ccc(C(CNc2ccc(S(=O)(=O)N3CCN(C)CC3)cc2[N+](=O)[O-])N(C)C)cc1 (configuration not stated)	none
COc1cccc(CN2CCN(Cc3cc(OC)c(OC)c(OC)c3)CC2)c1OC	none
CC(=O)N1c2ccccc2C2(C)C(C1(C)C)C2(Cl)Cl (configuration not stated)	D1 agonist 207.1
CCOc1ccc(NC(=O)N(C)CCc2c(C)nn(C)c2C)cc1	USP1 inh inconclusive
Cc1cccc(NC(=O)c2oc3c(c2C)-c2[nH]ncc2CC3)c1C	USP1 inh inconclusive
Cc1oc(-c2ccccc2Cl)nc1CN1CCCCC1c1cccnc1 (configuration not stated)	D1 antagonist -32
CC(NC(=O)CCNC(=O)c1ccco1)c1ccccc1 (configuration not stated)	D1 antagonist -42.3
CC(=O)c1sc2c(c1C)c(=O)n(-c1ccc(Cl)cc1)c(=O)n2Cc1ccc(Cl)cc1	USP1 inh inconclusive
COC(=O)CSc1cccc2c1C(=O)CC2c1ccccc1 (configuration not stated)	D1 antagonist -33
